# Activity calls are given as the source filed them.
# Experiments:
# Albumin (Bos taurus) = Albumin (Bos taurus) (UniProt P02769); experiment: compounds binding labelled BSA control protein – biochemical, small-molecule microarray, Alexa647 label, 635/667 nm fluorescence, artefact control for SMM control protein annotation, profiling panel (AID 1118); details: BSA-A647 binding, fluorescence 635 nm, higher = more signal;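 also: score merges 667 nm emission intensity and signal-to-noise per printed compound spot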
# [1] = probe aXIP binding to arrayed compounds – biochemical, NeuroSMM set, 635/667 nm fluorescence, primary screen (AID 1119); details: small-molecule microarray, higher = more signal, called active from +8 up or from −8 down;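 also: probe is the protein aXip251-270 applied at 1 µg/mL to compound-printed slides; binding of probe to printed compounds measured as 667 nm fluorescence plus signal to noise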
# [2] = probe aNOTCH3 binding on compound microarray – biochemical, small-molecule microarray, 635/667 nm fluorescence, primary screen (AID 1120); details: higher = more signal;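 also: probe is a biotin-tagged antibody raised against NOTCH3 rather than NOTCH3 protein; score merges spot fluorescence near 667 nm with spot signal to noise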
# [3] = probe aNOTCH2 binding on compound microarray – biochemical, small-molecule microarray, 635/667 nm fluorescence, primary screen (AID 1121); details: higher = more signal;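 also: score merges feature fluorescence read at 667 nm with its signal to noise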
# [4] = molecular target: Carbonic anhydrase 2 (Homo sapiens) (UniProt P00918); experiment: compounds binding carbonic anhydrase 2 – biochemical, small-molecule microarray, Alexa647-labelled CAII, profiling panel (AID 1122); details: CAII-A647 binding fluorescence, higher = more signal
# [5] = COS7 lysate on small-molecule microarray, probe aHis, 635 nm (AID 1123); details: COS7 cell lysate, fluorescence, higher = more signal;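 also: z-score combines 667nm fluorescence intensity with signal-to-noise per printed compound spot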
# [6] = probe aLAP1 signal on lysate-treated microarray – cell lysate, small-molecule microarray, COS7 lysate, primary screen (AID 1124); details: probe aLAP1, fluorescence, higher = more signal;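 also: lysate comes from COS7 cells expressing LAP1 and is applied at 0.3 µg/mL; score merges spot fluorescence near 667 nm with signal-to-noise over triplicate slides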
# Sam68 (KHDRBS1) = experiment: compounds binding KHDRBS1 protein – biochemical, small-molecule microarray, 635 nm fluorescence, primary screen (AID 1125); details: higher = more signal;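 also: score merges 667 nm channel intensity with signal to noise over triplicate slides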
# [7] = tested on: Chordin-like protein 2 (CHRDL2); experiment: compounds binding chordin-like 2 – biochemical, small-molecule microarray, 635 nm fluorescence, primary screen (AID 1126); details: fluorescence 635 nm, higher = more signal;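 also: printed compound slides probed with Chrdl2 protein at 4 µg/mL for 1 h at 4 C; score merges 667 nm emission intensity with signal to noise over three replicate slides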
# [8] = molecular target: Concanavalin-A (Canavalia ensiformis) (UniProt P02866); experiment: compounds binding concanavalin A lectin – biochemical, small-molecule microarray, Alexa647 label, 635 nm, artefact control for SMM control protein annotation, primary screen (AID 1127); details: ConA-A647 binding fluorescence, higher = more signal;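 also: z combines 667 nm emission intensity with signal-to-noise across three replicate slides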
# Chain of Concanavalin-A (Canavalia ensiformis) (P02866 whole entry, looked up): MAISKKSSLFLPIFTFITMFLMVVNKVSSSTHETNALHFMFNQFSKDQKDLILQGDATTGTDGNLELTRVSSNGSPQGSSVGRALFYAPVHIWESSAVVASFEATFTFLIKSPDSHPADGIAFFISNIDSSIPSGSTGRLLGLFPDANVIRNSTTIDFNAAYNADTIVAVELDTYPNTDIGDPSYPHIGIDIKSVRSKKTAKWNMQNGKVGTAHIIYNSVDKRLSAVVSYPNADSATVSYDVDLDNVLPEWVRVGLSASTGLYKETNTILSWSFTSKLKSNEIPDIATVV
# Chain of Albumin (Bos taurus) (P02769 whole entry, looked up): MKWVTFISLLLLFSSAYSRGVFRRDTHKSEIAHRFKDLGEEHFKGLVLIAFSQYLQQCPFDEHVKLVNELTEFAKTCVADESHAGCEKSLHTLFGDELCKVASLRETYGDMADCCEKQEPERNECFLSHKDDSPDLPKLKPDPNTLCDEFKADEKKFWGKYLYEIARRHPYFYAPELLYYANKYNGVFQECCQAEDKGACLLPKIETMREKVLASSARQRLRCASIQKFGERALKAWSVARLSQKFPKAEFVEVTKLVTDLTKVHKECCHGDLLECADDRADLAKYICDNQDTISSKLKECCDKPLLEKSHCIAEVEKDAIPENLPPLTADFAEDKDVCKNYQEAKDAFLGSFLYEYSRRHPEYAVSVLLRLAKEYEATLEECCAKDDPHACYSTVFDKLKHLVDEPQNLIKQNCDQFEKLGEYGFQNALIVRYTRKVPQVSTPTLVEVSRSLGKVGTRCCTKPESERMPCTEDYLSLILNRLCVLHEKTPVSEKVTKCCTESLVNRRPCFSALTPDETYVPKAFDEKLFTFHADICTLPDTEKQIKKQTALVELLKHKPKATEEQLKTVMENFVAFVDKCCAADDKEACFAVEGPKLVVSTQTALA
SMILES,composite z-score (Albumin (Bos taurus)),composite Z-score [1],composite z-score [2],composite z-score [3],composite z-score [4],composite z-score [5],composite z-score [6],composite z-score (Sam68 (KHDRBS1)),composite z-score [7],composite z-score [8]
O=C1C2C=CC(C(O)c3ccc(F)cc3)N(Nc3ccccc3F)C2C(=O)N1c1ccccc1 (stereo not given),0.983,0.482 (inactive),0.323,-0.0194,0.823,3.13,-0.0953,1.13,-0.868,0.493
COCCOC(=O)N1C(=O)[C@@]2(c3ccccc31)[C@H](c1ccc(O)cc1)N1[C@H](c3ccccc3)[C@H](c3ccccc3)OC(=O)[C@H]1[C@@H]2C(=O)NC[C@H](O)c1ccccc1,0.827,0.442 (inactive),0.0888,-0.0513,0.756,1.79,0.506,1.07,-1.04,0.291
C=CCNC(=O)[C@H]1[C@@H]2C(=O)O[C@@H](c3ccccc3)[C@@H](c3ccccc3)N2[C@@H](c2ccc(O)cc2)[C@]12C(=O)N(C(=O)OCCOC)c1ccc(C#CCNC(N)=O)cc12,-0.213,0.384 (inactive),0.0955,0.0313,0.484,0.275,0.0793,1.13,0.64,0.932
C=C(/C(=C/C[C@@H](OC(C)=O)c1ccc(OCCO)cc1)c1cnc2ccccc2c1)C(C)C,0.444,-0.199 (inactive),-0.0362,-0.17,0.425,0.387,-0.0638,0.713,0.159,0.806
C=CCNC(=O)[C@@H]1[C@H]2C(=O)O[C@H](c3ccccc3)[C@H](c3ccccc3)N2[C@H](c2ccc(OCCO)cc2)[C@@]12C(=O)Nc1ccc(C#Cc3ccc(OC)cc3)cc12,0.77,0.883 (inactive),0.102,-0.0464,0.331,1.14,0.606,1.3,0.605,1.13
CCOC(=O)[C@H]1C/C=C/C[C@H](C(=O)OCC)C(=O)O[C@H]2[C@@H](OC)O[C@H](CO)[C@@H](OC(=O)Nc3ccc(C#N)cc3)[C@@H]2OC1=O,0.842,0.941 (inactive),-0.307,-0.159,0.607,0.823,0.603,0.171,-0.619,-0.175
CCCC#C[Si](O[C@H](CC)c1cn([C@H](CO)Cc2ccccc2)nn1)(C(C)C)C(C)C,0.868,-0.483 (inactive),-0.108,-0.0986,0.667,0.516,-0.126,0.838,0.322,0.632
C=CCOC(=O)[C@H]1[C@@H]2C(=O)O[C@@H](c3ccccc3)[C@@H](c3ccccc3)N2[C@@H](c2ccc(OCCOC(=O)[C@H]3C[C@H]4C(=O)N5CCC[C@H]5C(=O)N4[C@H]3c3ccc(O)cc3)cc2)[C@]12C(=O)Nc1ccc(I)cc12,-0.124,5.37 (inactive),1.47,0.755,0.364,3.31,1.13,1.31,1.06,0.955
COc1cc(OC)c(C(O)C2C=CC3C(=O)NC(=O)C3N2Nc2ccc(Cl)cc2Cl)cc1Br (stereo not given),1,2.76 (inactive),0.282,0.321,0.615,2.99,0.474,1.22,-1.09,0.468
CCCCC=C[C@@H](NC(=O)Oc1cccc(C(F)(F)F)c1)c1ccccc1,1.02,0.505 (inactive),0.888,0.39,0.755,0.183,-0.403,1.27,-0.0519,1.13
COc1ccc(C(O)C2C=CC3C(=O)N(c4ccccc4)C(=O)C3N2Nc2ccccc2F)cc1OCc1ccccc1 (stereo not given),1.01,1.22 (inactive),0.837,0.114,0.51,2.04,-0.0892,1.31,-0.175,1.13
